Experimental data: PubChem BioAssay (NCATS)
“And” between values parts separate entries of the source, which are not always exact repeats. Equal values may be shown once. Inconclusive results are not listed. The source made the active and inactive calls. Unless noted, calls follow the shape of the dose curve; as a rule, active = well fitted curve in the direction sought with a large enough effect; inconclusive = small, poorly fitted or top-dose-only effect, or another doubt; inactive = no such curve, though single readings can be large; an effect the other way counts as inactive or inconclusive.

What was measured:
[1] = Cell Viability - BJ (AID 421; calls by dose curve;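 also: potency is read from the fitted curve at half-maximal effect; cells exposed to compound for 40 hours at 37 °C before readout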); conditions: BJ fibroblast viability, qHTS
Method in brief: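 Cytotoxicity as drop in intracellular ATP (CellTiter-Glo, 20 min RT) after 40 hr compound exposure of BJ fibroblasts at 37 °C. Titrations scaled between DMSO and 100 uM tamoxifen, Hill-fitted for AC50.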

[2] = Cell Viability - Jurkat (AID 426;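 active = dose-dependent loss of cell ATP signal giving a full or clear fitted curve, ranked by lower potency value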;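 also: potency is read from the fitted curve at half-maximal effect; cells exposed to compound for 40 hours at 37 °C before ATP read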); conditions: qHTS
Method in brief: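 Luminescent ATP read-out (CellTiter-Glo, 20 min at room temperature) after 40 hr compound exposure at 37 °C of Jurkat E6-1 cells, 5000/well. Decreased ATP taken as cytotoxicity; AC50 from standard Hill equation.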

[3] = Cell Viability - Hek293 (AID 427;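 active = compounds whose dose-response curve shows a full or clear partial loss of cell viability, called from curve shape rather than a numeric limit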;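 also: potency is read from the fitted curve at half-maximal effect; cells exposed to compound for 40 hours at 37 °C before reading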); conditions: qHTS
Method in brief: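 Luminescent ATP content (CellTiter-Glo, 20 min at room temperature) was measured after a 40 hr, 37 °C compound exposure of HEK293 cells. AC50 values came from Hill-equation fits of qHTS concentration-response data normalized to DMSO and 100 uM tamoxifen.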

[4] = Cell Viability - SK-N-SH (AID 435; calls by dose curve;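 also: potency is read from the fitted curve at half-maximal effect; compound exposure lasted 40 h at 37 °C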); conditions: SK-N-SH neuroblastoma cell viability qHTS
Method in brief: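 SK-N-SH human neuroblastoma cells (1500/well) were exposed to compounds in complete medium for 40 h at 37 °C, and intracellular ATP was then measured by CellTiter-Glo luminescence. AC50 was taken from Hill fits, normalized to DMSO and 100 uM tamoxifen.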

[5] = Cellular Toxicity (caspase-3) Jurkat (AID 655); conditions: Jurkat caspase-3 activation, luminescence; caspase-3 activation: at 92.2 µM (top of the series), DMSO = 0%, tamoxifen = 100%;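 also: cells exposed to compound for 16 h at 37 °C before reading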
Method in brief: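 Jurkat cells (5000/well) in complete medium were treated with compounds for 16 hr at 37 °C, then Caspase-Glo 3/7 luminescence was read after 20 min at room temperature. Data normalized to DMSO (basal) and 100 uM tamoxifen (100%); AC50 from Hill fit.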

[6] = Cellular Toxicity (caspase-3) SHSY5Y (AID 657); conditions: SH-SY5Y caspase-3 activation, DMSO zero, 10 µM staurosporine = 100%; series mostly up to 91.7 µM
Method in brief: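 SH-SY5Y human neuroblastoma cells (1500/well) were treated with compounds for 16 h at 37 °C, then Caspase-Glo 3/7 luminescence was read after 1 h at room temperature. Data normalized to DMSO and 10 uM staurosporine; AC50 from Hill fits.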

[7] = Cellular Toxicity (caspase-3) BJ (AID 658); conditions: BJ fibroblasts, luminescence, normalized: DMSO 0%, staurosporine 100%; series mostly up to 91.7 µM
Method in brief: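 qHTS, BJ fibroblasts, 1000 cells/well; 5 hr preincubation, 16 hr compound, 37 °C; Caspase-Glo 3/7 reagent, 1 hr RT; luminescence. DMSO = 0%, 10 uM staurosporine = 100%. Hill-equation AC50.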

[8] = Cellular Toxicity (caspase-3) N2a (AID 665); conditions: N2a cells, luminescence, normalized: DMSO 0%, 10 µM staurosporine 100%; series mostly up to 92.2 µM;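 also: compound exposure lasted 16 h at 37 °C before readout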
Method in brief: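 Luminescent Caspase-Glo 3/7 readout in N2a mouse neuroblastoma cells after 16 h compound exposure at 37 °C. Signal scaled to DMSO (basal) and 10 uM staurosporine (100%). Concentration-response fitted with Hill equation for AC50.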

[9] = Cellular Toxicity (caspase-3) Renal Proximal Tubule (AID 667); conditions: renal proximal tubule cells; series mostly up to 91.7 µM;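 also: cells exposed to compound for 16 hours at 37 °C before detection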
Method in brief: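 Primary rat proximal tubule cells, 1000/well, 5 h plating at 37 °C, then compound 16 h at 37 °C. Caspase-Glo 3/7 reagent, 1 h RT, luminescence. Normalized to DMSO (basal) and 10 uM staurosporine (100%); Hill-fit AC50.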

[10] = MultiTox-Fluor Cytotoxicity Assay - LYMP1-001 - Dead Cells (AID 946); conditions: LYMP1-001 lymphoblastoid cells, dead-cell protease fluorescence; series mostly up to 92.2 µM
Method in brief: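 Cytotoxicity as increased dead-cell protease fluorescence (bis-AAF-R110, 485/520 nm), read 60 min after MultiTox-Fluor reagent. Human lymphoblastoid line exposed 16 h; Hill-fitted AC50, with DMSO as 0% and 15 uM tetraoctylammonium bromide as 100%.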

[11] = Cell Viability - LYMP1-002 - Assay at 16 hr (AID 948); conditions: LYMP1-002 lymphoblastoid cell viability; series mostly up to 92.2 µM;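 also: 0% = DMSO alone and full effect = 92 µM tetraoctylammonium bromide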
Method in brief: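 Human lymphoblastoid cells (LYMP1-002), 2500/well, were preincubated 5 hr at 37 C, then exposed to compounds for 16 hr at 37 C in complete medium. Cellular ATP was read by CellTiter-Glo luminescence after 30 min at room temperature; AC50 from Hill fits.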

[12] = MultiTox-Fluor Cytotoxicity Assay - LYMP1-003 - Dead Cells (AID 961); conditions: LYMP1-003 lymphoblastoid cells, dead-cell protease fluorescence; series mostly up to 92.2 µM; also: nearly all actives have a fitted effect of over 70% in size
Method in brief: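 Dead-cell protease release, detected as bis-AAF-R110 fluorescence at 485/520 nm, was measured in LYMP1-003 cells after 16 h compound treatment at 37 C. AC50 values came from Hill-modeled qHTS curves normalized to DMSO (0%) and 15 uM tetraoctylammonium bromide (100%).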

[13] = Cell Viability - LYMP1-003 - Assay at 24 hr (AID 963); conditions: LYMP1-003 lymphoblastoid cell viability; series mostly up to 92.2 µM;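 also: plate controls were DMSO only for no effect and tetraoctylammonium bromide positive control for full effect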
Method in brief: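 CellTiter-Glo luminescence (intracellular ATP) read after 24 hr, 37 C compound exposure of 2500 LYMP1-003 human lymphoblastoid cells/well in complete medium; qHTS concentration series; AC50 via standard Hill equation.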

[14] = Cell Viability - LYMP2-013 (AID 970); conditions: LYMP2-013 lymphoblastoid cells viability; series mostly up to 92.2 µM;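 also: 0% = DMSO only and full inhibition = tetraoctylammonium bromide control; nearly all actives have a fitted effect of over 55% in size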
Method in brief: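 CellTiter-Glo luminescence (cellular ATP) read after 30 min at RT. Cells: human lymphoblastoid line, 2500/well, 24 hr compound exposure at 37 C. Tetraoctylammonium bromide positive control; AC50 via standard Hill fit of qHTS titrations.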

[15] = Cell Viability - LYMP2-016 (AID 984); conditions: LYMP2-016 lymphoblastoid cell viability, qHTS; series mostly up to 92.2 µM;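 also: cells exposed to compound for 24 hours at 37 °C; % is scaled to controls: 0 for no effect and ±100 for the full control effect; nearly all actives have a fitted effect of over 55% in size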
Method in brief: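 Human lymphoblastoid cells (LYMP2-016), 2500/well in complete medium, preincubated 5 hr at 37 C, then compound-treated 24 hr at 37 C. Intracellular ATP read by CellTiter-Glo luminescence after 30 min at room temperature; AC50 from Hill-equation concentration-response fits.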

[16] = Cell Viability - LYMP1-002 - Assay at 24 hr (AID 993); conditions: LYMP1-002 lymphoblastoid cells viability; series mostly up to 92.2 µM; also: % is scaled to controls: 0 for no effect and ±100 for the full control effect
Method in brief: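 CellTiter-Glo luminescence (intracellular ATP) after 24 h compound exposure, 37 C, in LYMP1-002 human lymphoblastoid cells; decreased ATP taken as cytotoxicity. AC50 from standard Hill fit of concentration-response curves.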

[17] = qHTS Assay for Identification of Small Molecule Inducers of Hypoxia Response (AID 2120; active = well fitted curve in the direction sought with a large enough effect in the signal ratio, with a control signal flat, not every such curve was filed as active; the % refers to the signal ratio; also: 0% is about no effect); conditions: hypoxia response reporter cells, beta-lactamase ratio readout; series mostly up to 104 µM
Method in brief: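 Read-out: CCF4 FRET emission ratio 460nm/530nm (excitation 405nm), converted to %Activity, with AC50 fitted across a compound titration. ME-180 cells carried an HRE-driven beta-lactamase reporter; compound exposure 17 h, 37 degrees C.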

[18] = molecular target: Peroxisome proliferator-activated receptor alpha (Homo sapiens) (UniProt Q07869); assay: qHTS assay for small molecule agonists of the peroxisome proliferator-activated receptor alpha (PPARalpha) signaling pathway (AID 651778); conditions: PathHunter PPARalpha complementation, chemiluminescence, 6 h; stronger effect = higher value; also: % of control where 0% means no effect
Method in brief: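 Enzyme-fragment complementation assay in which ligand-bound PPARalpha translocates and forms an active enzyme that generates chemiluminescence. Cells were plated overnight, exposed to compound for 6 hr at 37 C, and then given detection reagent for 60 min at room temperature.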

[19] = qHTS assay for cell viability of HEK293 cells (AID 743288); conditions: ATP luminescence (CellTiter-Glo), 18 h, stronger effect = lower value; also: % is scaled to controls: 0 for no effect and ±100 for the full control effect; nearly all actives have a fitted effect of over 50% in size
Method in brief: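 After 18 h compound exposure at 37 C, parental HEK293 cells (2,000/well) are lysed with CellTiter-Glo and luminescence is read following 30 min at room temperature.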

[20] = qHTS assay for cell viability of the p53RE-bla HCT-116 cell line (AID 743292); conditions: p53RE-bla HCT-116 viability, ATP luminescence, 16 h; series mostly up to 95 µM; also: % is scaled to controls: 0 for no effect and ±100 for the full control effect; nearly all actives have a fitted effect of over 55% in size
Method in brief: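 Luminescent ATP quantitation (CellTiter-Glo) served as the viability read-out; reagent was added after 16 h compound exposure at 37 C and read after 30 min at room temperature. Cells: p53RE-bla HCT-116, 4,000 per well.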

Chain of Peroxisome proliferator-activated receptor alpha (Homo sapiens) (Q07869 whole entry, looked up, the tested form may be a part): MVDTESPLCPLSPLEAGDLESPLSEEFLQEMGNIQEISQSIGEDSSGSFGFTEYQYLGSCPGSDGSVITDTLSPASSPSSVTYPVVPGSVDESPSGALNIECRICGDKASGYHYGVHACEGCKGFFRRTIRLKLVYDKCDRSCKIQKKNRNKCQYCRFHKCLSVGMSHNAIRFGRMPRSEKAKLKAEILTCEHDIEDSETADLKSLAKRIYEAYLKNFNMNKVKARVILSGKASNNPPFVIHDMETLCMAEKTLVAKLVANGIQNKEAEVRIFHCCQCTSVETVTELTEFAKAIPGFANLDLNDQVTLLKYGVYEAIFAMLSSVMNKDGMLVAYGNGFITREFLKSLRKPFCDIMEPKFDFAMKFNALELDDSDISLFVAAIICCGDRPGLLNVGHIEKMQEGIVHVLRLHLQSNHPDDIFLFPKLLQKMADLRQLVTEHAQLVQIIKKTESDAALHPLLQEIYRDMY

CCN(CC)CCO
inactive: Potency [1] > 92 µM | Potency [2] > 92 µM | Potency [3] > 92 µM | Potency [4] > 92 µM | caspase-3 activation [5] 2.76% | outcome [6] | outcome [7] | outcome [8] | outcome [9] | outcome [10] | outcome [11] | Potency [12] | outcome [13] | Potency [14] | Potency [15] | Potency [16] | Potency [17] | max response [18] -3.44% | max response [19] -8.96% | Potency [20]

CCCCCC[N+](=O)[O-]
inactive: Potency [1] > 92 µM | Potency [2] > 92 µM | Potency [3] > 92 µM | Potency [4] > 92 µM | caspase-3 activation [5] 0.0633% | outcome [6] | outcome [7] | outcome [8] | outcome [9] | outcome [10] | outcome [11] | Potency [12] | outcome [13] | Potency [14] | Potency [15] | Potency [16] | Potency [17] | max response [18] 6.24% | max response [19] 7.41% | Potency [20]

ClCc1ccccc1
inactive: Potency [1] > 92 µM | Potency [2] > 92 µM | Potency [3] > 92 µM | Potency [4] > 92 µM | caspase-3 activation [5] 0.582% | outcome [6] | outcome [7] | outcome [8] | outcome [9] | outcome [10] | outcome [11] | Potency [12] | outcome [13] | Potency [14] | Potency [15] | Potency [16] | Potency [17] | max response [18] 3.28% | max response [19] -10.4% | Potency [20]

CN(C)C(=O)Nc1ccc(Cl)cc1
inactive: Potency [1] > 92 µM | Potency [2] > 92 µM | Potency [3] > 92 µM | Potency [4] > 92 µM | caspase-3 activation [5] -0.0397% | outcome [6] | outcome [7] | outcome [8] | outcome [9] | outcome [10] | outcome [11] | Potency [12] | outcome [13] | Potency [14] | Potency [15] | Potency [16] | Potency [17] | max response [18] -3.6% and -1.79% | max response [19] 10.7% and -3.59% | Potency [20]

[O-][Cl+2]([O-])O
inactive: Potency [1] > 92 µM | Potency [2] > 92 µM | Potency [3] > 92 µM | Potency [4] > 92 µM | caspase-3 activation [5] -0.446% | outcome [6] | outcome [7] | outcome [8] | outcome [9] | outcome [10] | outcome [11] | Potency [12] | outcome [13] | Potency [14] | Potency [15] | Potency [16] | Potency [17] | max response [18] -2.92% | max response [19] -5.12% | Potency [20]
